Measurements reported in the supplement of paper PMC8728848.
Many of the other results were omitted from the sample, so the strongest signals are more common in it than they were.

What was measured:
Assay in all cases: glycan array binding signal (z-score within array); higher = stronger binding
Details in all cases: glycan notation: IUPAC condensed, linker removed
[1] = test system: Neu5Ac(a2-6)Gal(b1-4)GlcNAc(b1-2)Man(a1-6)Man(b1-4)GlcNAc(b1-4)GlcNAc
Procedure, shortened: (§1)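 The Consortium for Functional Glycomics database supplied 3228 glycan arrays, of which those lacking an available protein sequence were dropped. The binding signal, a within-array Z-score, was averaged across arrays of the same protein sequence and across linkers. Negative scores can be read as non-binding.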

[2] = test system: Neu5Ac(a2-6)Gal(b1-4)GlcNAc(b1-3)Gal(b1-4)GlcNAc(b1-3)Gal(b1-4)GlcNAc(b1-2)Man(a1-3)[Neu5Ac(a2-6)Gal(b1-4)GlcNAc(b1-3)Gal(b1-4)GlcNAc(b1-3)Gal(b1-4)GlcNAc(b1-2)Man(a1-6)]GalNAc
Procedure, shortened: as §1

[3] = test system: Neu5Ac(a2-6)Gal(b1-4)GlcNAc(b1-3)Gal(b1-4)GlcNAc(b1-6)[Gal(b1-3)]GalNAc
Procedure, shortened: as §1

[4] = test system: Neu5Ac(a2-6)Gal(b1-4)GlcNAc(b1-2)Man(a1-6)[Gal(b1-4)GlcNAc(b1-2)Man(a1-3)]Man(b1-4)GlcNAc(b1-4)GlcNAc
Procedure, shortened: as §1

[5] = test system: Neu5Ac(a2-6)Gal(b1-4)GlcNAc(b1-2)[Neu5Ac(a2-3)Gal(b1-4)GlcNAc(b1-4)]Man(a1-3)[Neu5Ac(a2-3)Gal(b1-4)GlcNAc(b1-2)Man(a1-6)]Man(b1-4)GlcNAc(b1-4)GlcNAc
Procedure, shortened: as §1

[6] = test system: Neu5Ac(a2-6)Gal(b1-4)GlcNAc(b1-2)[Neu5Ac(a2-6)Gal(b1-4)GlcNAc(b1-6)]Man(a1-6)[Neu5Ac(a2-6)Gal(b1-4)GlcNAc(b1-2)Man(a1-3)][GlcNAc(b1-4)]Man(b1-4)GlcNAc(b1-4)GlcNAc
Procedure, shortened: as §1

[7] = test system: Neu5Ac(a2-6)Gal(b1-4)GlcNAc(b1-3)Gal(b1-3)GlcNAc
Procedure, shortened: as §1

[8] = test system: Neu5Ac(a2-6)Gal(b1-4)GlcNAc(b1-3)Gal(b1-4)[Fuc(a1-3)]GlcNAc(b1-3)Gal(b1-4)[Fuc(a1-3)]GlcNAc
Procedure, shortened: as §1

[9] = test system: Neu5Ac(a2-6)Gal(b1-4)GlcNAc(b1-3)Gal(b1-4)GlcNAc
Procedure, shortened: as §1

[10] = test system: Neu5Ac(a2-6)Gal(b1-4)GlcNAc(b1-3)GalNAc
Procedure, shortened: as §1

## Epa22
[1]
  glycan array binding signal (z-score): 0.268
[2]
  glycan array binding signal (z-score): 3.15
[3]
  glycan array binding signal (z-score): 0.044

## BambL (Burhholderia ambifaria), Q0B4G1
[4]
  glycan array binding signal (z-score): -0.317

## MIC3-MAR1b (Eimeria tenella), B6VCV4
[5]
  glycan array binding signal (z-score): 2.99

## AgI/IIC123-GFP (Streptococcus mutans)
[6]
  glycan array binding signal (z-score): 3.72

## LcI (Legionella pneumophila)
[7]
  glycan array binding signal (z-score): 0.02

## SiiE (Salmonella typhimurium), A0A0H3NVH0
[7]
  glycan array binding signal (z-score): 2.56

## AgI/II Vhelical-GFP (Streptococcus mutans)
[2]
  glycan array binding signal (z-score): 1.12
[8]
  glycan array binding signal (z-score): 1.26

## SpGH101 (Streptococcus pneumoniae), Q8DR60
[9]
  glycan array binding signal (z-score): -0.199
[10]
  glycan array binding signal (z-score): 2.23
